Assay outcomes: PubChem, Broad Institute
NSD2 inh = blocks human histone methyltransferase NSD2; O96028; NSD2 peptide methylation, AlphaScreen, 120 min; inhibition, % at 12.5 µM; 310,000 compounds, 0.54% hits; in the data active means inhibition above about 50%
MLL AF4-AF9 inh = inhibitors of human MLL-AF4/AF9 interaction; AlphaScreen, biotin-AF4 peptide binding to FLAG-AF9; P42568; 350,000 compounds, 0.47% hits; inhibition, % at 10 µM;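 active means every replicate reaching a set inhibition limit, whatever the replicate mean, cut at about 25% in these data; inconclusive means mean inhibition reaches that limit but some replicates miss it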
Target sequence (P42568 whole entry, looked up): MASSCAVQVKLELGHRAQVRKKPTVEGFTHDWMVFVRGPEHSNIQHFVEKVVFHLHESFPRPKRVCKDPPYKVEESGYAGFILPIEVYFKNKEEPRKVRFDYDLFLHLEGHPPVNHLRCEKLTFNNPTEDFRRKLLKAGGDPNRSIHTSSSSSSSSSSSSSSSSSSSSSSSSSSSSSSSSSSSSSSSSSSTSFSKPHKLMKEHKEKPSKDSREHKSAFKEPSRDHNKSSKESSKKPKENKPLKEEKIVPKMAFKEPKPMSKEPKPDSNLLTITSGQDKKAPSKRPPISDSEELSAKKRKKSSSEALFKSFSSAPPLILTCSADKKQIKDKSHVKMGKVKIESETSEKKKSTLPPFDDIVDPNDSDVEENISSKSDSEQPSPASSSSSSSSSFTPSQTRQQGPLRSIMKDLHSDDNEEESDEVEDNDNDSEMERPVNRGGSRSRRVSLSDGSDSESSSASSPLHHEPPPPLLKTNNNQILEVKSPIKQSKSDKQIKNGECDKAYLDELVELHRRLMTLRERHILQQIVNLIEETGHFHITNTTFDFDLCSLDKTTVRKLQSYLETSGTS
HIV Env fusion = blocks HIV Env-driven cell-cell fusion | HeLa-JRFL Env/CEM21 cell fusion, luciferase | inhibition, % at 12.3 µM | 360,000 compounds, 1.1% hits | AID 651610;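 active means mean replicate inhibition score of at least 50 and every replicate individually at or above 50; inconclusive means only one of the two criteria met; inactive means mean below 50 and not all replicates reaching 50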
INS-1E GSIS act = primary screen for activators of insulin secretion dependent on glucose, INS-1E cells, GLuc reporter luminescence. INS-1E GLuc reporter insulin secretion, 2-3 h. activation, % at 16.6 µM. 370,000 compounds, 0.61% hits. AID 743287;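 active means lowest replicate activation of at least 40%, so every replicate reaches that level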
PGC1a acetyl inh = modulators of PGC1a acetylation | 350,000 compounds, 0.17% hits | U2OS PGC1a acetylation, AlphaScreen anti-acetyl-lysine; with virally co-expressed GCN5 acetyltransferase | inhibition, % at 15.6 µM;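 active means every replicate shows inhibition of at least 40%; inconclusive means mean inhibition at least 40% but some replicate below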
Large screens that a line does not name were inactive; [ ] = another dose, or the depositor's remark. Only some compounds are listed: those with a hit (about 2.1% of all), similar ones and a draw of the others.

CC(C)NCC(=O)Nc1c2c(nc3ccccc13)CCC2	none (no result: INS-1E GSIS act)
Cc1cccc(C)c1NC(=O)C(c1ccc(C#N)cc1)n1c(=O)c(-c2cc3ccccc3[nH]2)nc2ccccc21 (stereo not given)	HIV Env fusion 75.3 (no result: NSD2 inh, PGC1a acetyl inh)
O=C(CSc1nc(=O)n(CCN2CCOCC2)c2c1CCCC2)Nc1ccccc1Cl	none (no result: PGC1a acetyl inh)
COc1ccc(Nc2nnc(Cc3ccncc3)c3ccccc23)c(OC)c1	none
CCC(=O)Nc1cc(C(C)(C)C)ccc1C(C)=O	INS-1E GSIS act 66.6 (no result: MLL AF4-AF9 inh, PGC1a acetyl inh)
C[C@@H]1CN([C@H](C)CO)C(=O)c2cc(NC(=O)Nc3ccc(C(F)(F)F)cc3)ccc2O[C@@H](C)CCCCO[C@H]1CN(C)Cc1ccc2c(c1)OCO2	HIV Env fusion inconclusive (no result: NSD2 inh)
Cc1nn(-c2ccccc2)c(N2CCCC2)c1/C=N/NC(=S)Nc1ccc(F)cc1	INS-1E GSIS act 75 (no result: NSD2 inh)
O=C(COC(=O)c1ccc([N+](=O)[O-])o1)Nc1ccc(Br)cc1F	none (no result: HIV Env fusion)
CS(=O)(=O)N1CCC(C(=O)NCCC2=CCCCC2)CC1	none (no result: MLL AF4-AF9 inh)
CSc1cccc(N2CC(C(=O)Nc3cccc(S(=O)(=O)N4CCCC4)c3)CC2=O)c1 (stereo not given)	HIV Env fusion 116
O=C(CSc1ccc(-c2ccco2)nn1)NC1CCCC1	INS-1E GSIS act 40
Cc1c(CNCCc2ccccc2Cl)c(C(=O)O)c(C)n1-c1ccccc1	HIV Env fusion 57 (no result: PGC1a acetyl inh)
Cn1c(=O)c(Nc2ccc(O)cc2)c2c3c(cccc31)C(=O)c1ccccc1-2	MLL AF4-AF9 inh 29 (no result: HIV Env fusion, PGC1a acetyl inh)
C[C@H]1CN([C@@H](C)CO)C(=O)Cc2cc(NC(=O)Cc3ccccc3)ccc2O[C@@H]1CN(C)S(=O)(=O)c1ccccc1	none (no result: NSD2 inh)
c1coc(CNc2c3c(nc4ccccc24)CCC3)c1	HIV Env fusion 75 (no result: MLL AF4-AF9 inh, INS-1E GSIS act)
COc1ccc(NC(=O)/C(Cl)=C(/Cl)S(=O)Cc2ccc(Cl)cc2)cn1 (stereo not given)	INS-1E GSIS act 46, PGC1a acetyl inh 100 (no result: NSD2 inh)
C(=Cc1cnc2ccccc2n1)c1ccc2c(c1)OCO2	HIV Env fusion 68
CN(C)S(=O)(=O)c1ccc(NC(=O)CN2CCCC2c2ccc3c(c2)OCCCO3)cc1 (stereo not given)	none (no result: HIV Env fusion)
CCCCCCOC(=O)Cc1c(C)nc(-c2ccccc2)[nH]c1=O	none (no result: MLL AF4-AF9 inh, HIV Env fusion, PGC1a acetyl inh)
COCc1cc(=O)n2[nH]cc(-c3ccccc3)c2n1	none
c1ccc(-c2ccc3c(c2)c2c4n3CCN=C4CCC2)cc1	HIV Env fusion 60 (no result: MLL AF4-AF9 inh, INS-1E GSIS act)
O=C(CC(NC(=O)c1ccccc1)c1ccccc1)Nc1cccc2ccccc12 (stereo not given)	INS-1E GSIS act 94.8 (no result: MLL AF4-AF9 inh)
O=[N+]([O-])c1cccnc1C1OCCO1	none (no result: PGC1a acetyl inh)
CO[C@H]1CN(C)C(=O)c2ccc(NS(=O)(=O)CC(F)(F)F)cc2OC[C@H](C)N(C(=O)c2ccc3c(c2)OCO3)C[C@@H]1C	none (no result: NSD2 inh)
Cc1ccccc1-c1ccc(C2[C@@H]3CN(C(=O)C4CC4)C[C@H]2N3)cc1 (stereo not given in full)	none (no result: NSD2 inh, HIV Env fusion)
CO[C@H]1CN(C)C(=O)c2cc(NS(=O)(=O)c3ccc(-c4ccccc4)cc3)ccc2OC[C@@H](C)NC[C@H]1C	none (no result: NSD2 inh)
O=C(CCn1c(=O)c2sccc2n(CC(=O)NCc2ccco2)c1=O)NCc1ccccc1	none (no result: MLL AF4-AF9 inh)
C[C@@H](c1ccccc1)N1C[C@H](COCc2ccccc2)Oc2cc(N3CC[C@H](N(C)C)C3)ccc2S1(=O)=O	MLL AF4-AF9 inh 25.9 (no result: NSD2 inh, HIV Env fusion, PGC1a acetyl inh)
O=C(CCCN1C(=O)S/C(=C\c2ccccc2)C1=O)NNC(=O)c1ccccc1O	HIV Env fusion 71.2
COc1ccc(/C=C2\SC(=S)N(NS(=O)(=O)c3ccc(C)cc3)C2=O)c(OC)c1	none
COc1ccc(OC)c(CNS(=O)(=O)c2cc(-c3cc(C)no3)ccc2OC)c1	PGC1a acetyl inh 51.1
CCOC(=O)C1=C(C)N=c2s/c(=C\c3ccc(OCC(=O)O)c(OC)c3)c(=O)n2C1c1ccc(OC)cc1 (stereo not given)	none
COc1ccc(S(=O)(=O)N(C)C[C@H]2Oc3c(NC(=O)Nc4ccc(C(F)(F)F)cc4)cccc3C(=O)N([C@@H](C)CO)C[C@H]2C)cc1	HIV Env fusion 108[16.7 µM] (no result: NSD2 inh)
CN(C)S(=O)(=O)c1cccc(-c2csc(=Nc3ccccc3)n2CCCN2CCOCC2)c1	MLL AF4-AF9 inh 32
CCN(C[C@H]1N[C@@](C)(C(=O)OC)[C@H]2C(=O)N(Cc3ccccc3)C(=O)[C@@H]12)C(=O)Nc1ccc(C)cc1	HIV Env fusion 78.6 (no result: NSD2 inh)
CCCCCC(=O)Nc1cc(S(=O)(=O)O)cc2cc(S(=O)(=O)O)cc(O)c12	NSD2 inh 105 (no result: PGC1a acetyl inh)
CCN(C(=O)CN1C(=O)NC(c2ccccc2)(c2ccccc2)C1=O)c1ccccc1	MLL AF4-AF9 inh 38 (no result: PGC1a acetyl inh)
COc1ccc(OC)c(Nc2c3c(nc4ccccc24)CCC3)c1	none
O=S(=O)(c1ccc(NC(=S)N2CCN(c3ccccc3F)CC2)cc1)N1CCOCC1	HIV Env fusion 59
Cc1ccc(S(=O)(=O)N(C)C[C@@H]2OCCCC[C@H](C)Oc3ccc(NC(=O)Nc4c(C)noc4C)cc3C(=O)N([C@H](C)CO)C[C@H]2C)cc1	none (no result: NSD2 inh)
C/C(=N\NC(=O)CCC(=O)NCc1ccccc1)c1ccc([N+](=O)[O-])cc1	none
